Laboratory results: PubChem BioAssay (NCI)
About 83,000 compounds went through this panel and 20% of them were active in at least one assay; those are over-represented in the sample as a whole.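 The endpoint reported here, percent growth, reads 100 for growth as untreated, 0 for no net growth and -100 for all cells dead.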 A number with no mark means an inactive call. Calls of active or inactive are those of the source. The calls were made as follows: active = growth percent below 10; inactive = the rest.

Legend:
Experiment in all cases: NCI-60 one-dose screen, 48 h (100 = growth as untreated, 0 = no growth, -100 = all killed)
Conditions in all cases: 10 µM unless noted
SR leukemia = test system: SR leukemia
OVCAR-8 ovarian = test system: OVCAR-8 ovarian
OVCAR-5 ovarian = test system: OVCAR-5 ovarian
OVCAR-4 ovarian = test system: OVCAR-4 ovarian
SK-OV-3 ovarian = test system: SK-OV-3 ovarian
IGROV1 ovarian = test system: IGROV1 ovarian
OVCAR-3 ovarian = test system: OVCAR-3 ovarian
HS 578T breast = test system: HS 578T breast
NCI/ADR-RES ovarian = test system: NCI/ADR-RES ovarian

Row | Structure (SMILES) | growth (SR leukemia) | growth (OVCAR-8 ovarian) | growth (OVCAR-5 ovarian) [%] | growth (OVCAR-4 ovarian) | growth (SK-OV-3 ovarian) | growth (IGROV1 ovarian) | growth (OVCAR-3 ovarian) | growth (HS 578T breast) | growth (NCI/ADR-RES ovarian)
1 | CCOC(=O)c1sc2ncc(-c3ccc(C)cc3)n2c1C | 112% | 94.7% | 95.9 | 95.4% | 81.3% | 71.3% | 97.2% | 96.7% | 92.9%
2 | NCCOc1ncccc1/C=C1\C2C=CC=CC2C2C=CC(F)=CC12 (configuration not stated) | 0.916% (active) | 25.7% | 31.3 | 68.3% | 20.1% | 29.9% | 35% | 61.5% | 27.8%
3 | COc1ccc2sc3c(NCCCNCCO)nc4ccccc4c3c(=O)c2c1 | -46.9% (active) | 54.6% | 84.2 | 4.38% (active) | 85.7% | 45.9% | 0.904% (active) | 53% | 63.8%
4 | O=C(Nc1ccc(Cl)cc1F)c1cc(Cl)ccc1O | -21.2% (active) | 8.56% (active) | 19.7 | 17.9% | 9.05% (active) | 8.98% (active) | 2.51% (active) | -13.9% (active) | 3.01% (active)
5 | O=c1c2cc(F)ccc2sc2c(NCCO)nc3ccccc3c12 | 88.9% | 97.1% | 108 | 111% | 109% | 104% | 121% | 110% | 103%
6 | O=S(=O)(Nc1ccc(-c2nc(-c3cccc(OCCN4CCOCC4)c3)c(-c3ccnc(Br)c3)[nH]2)cc1)c1ccccc1 | -18.7% (active) | 32.3% | 54.5 | 40.6% | 59.1% | 43.7% | 46.1% | 0.194% (active) | 54.1%
7 | Cc1cc(-c2cc(C)c(N)cc2C)c(C)cc1N | 45.5% | 103% | 97.2 | 117% | 95.7% | 109% | 107% | 107% | 100%
8 | COc1ccc(S(=O)(=O)n2c3ccccc3n3ncc(-c4nnc(C)o4)c23)cc1 | 24.7% | 45% | 30.6 | 81.6% | 54.4% | 34.4% | 0.366% (active) | 27% | -25.1% (active)
